Screens as filed in PubChem BioAssay.
INS promoter inh: TRM-6 insulin promoter activity inhibition; TRM-6 cells (human fetal islet line), insulin promoter-eGFP reporter, imaging; reporter expression induced with tamoxifen; inhibition, % at 2 µM; hit rate 0.9% among 130,000; AID 1273;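 active = inhibition above the mean plus 3 SD, with well images judged a real hit on visual review, cut at about 60% in these data, passing the limit was not always enough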
PTEN del growth: growth suppressors of cells with PTEN tumor suppressor deletion | HCT116 PTEN-null viability, CellTiter-Glo, 60 h; stronger effect = lower value | viability, % at 10 µM | hit rate 1.2% among 140,000;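 active = viability at or below a set limit, 4 SD under the median of all tested compounds, cut at about 3.7% in these data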;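 also: PTEN knockout HCT116 line with beta catenin targeted HCT116 as companion control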
Insulin prom up: MIN6 insulin promoter up-regulation; MIN6 insulin promoter-GFP reporter, high-content imaging; stronger effect = higher value; z-score at 5 µM; hit rate 0.3% among 190,000;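 active = z-score above 3 at 5 µM with at least 500 cells counted in the well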
Lmaj promast: reduces viability of Leishmania major promastigotes; resazurin fluorescence viability; inhibition, % at 10 µM; hit rate 9% among 200,000; AID 1063; in the data active = inhibition above about 50%;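 also: promastigotes grown with compound for 44 hours at 28 °C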
HCT116 bCat-KO: beta-catenin-lacking colon tumor cell growth suppression. HCT116 beta-catenin knockout viability, CellTiter-Glo, 60 h; stronger effect = lower value. viability, % at 10 µM. hit rate 1.5% among 140,000;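 active = viability at or under a set limit, the compound median less 4 SD, cut at about 6% in these data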;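 also: 0% = Hyamine 1622 control at 20 µM and 100% = untreated cell control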
Autophagy HCS: autophagy modulation, high-content screen; MEF GFP-LC3 puncta imaging; test concentration mostly 10 µM; calls only at 10 µM (by protocol); hit rate 0.98% among 190,000; AID 463193;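 active = percentage of spot-positive cells more than 3 SD above its plate mean, without a fluorescence outlier flag or 80% toxicity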;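 also: spot-positive cell cutoff set from DMSO-treated cells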
Numbers without * were called inactive; i = inactive; · = not tested or not shown; + = active, no number. This is a sample that favours compounds with a hit; in the whole collection about 9.6% have one here.

SMILES	INS promoter inh	PTEN del growth	Insulin prom up	Lmaj promast	HCT116 bCat-KO	Autophagy HCS
CC(=NCCO)c1c(O)n(C2CCCCC2)c(=O)[nH]c1=O	21	100	-0.11	-3	100	i
CN1CCN(c2ccc(S(=O)(=O)C(F)(F)F)cc2[N+](=O)[O-])CC1	·	100	-0.46	51*	102	i
CN(C)c1ccc(/C=C/C=C2/C(=O)NC(=O)N(c3ccccc3)C2=O)cc1	·	·	·	96*	·	i
c1cncc(C2CCCCN2Cc2ccc3c(c2)OCO3)c1 (stereo not given)	·	89	-0.9	18	88	i
COc1cccc(OCC(=O)N2CCN(C)CC2)c1	3	117	1.1	-7	112	i
CCCCCn1c(=O)c(C(=O)Nc2ccccc2S(N)(=O)=O)c(O)c2ccccc21	19	·	0	96*	·	i
Cc1ccsc1C(=O)C1CCCN(Cc2cnn(C)c2)C1 (stereo not given)	·	·	-0.49	34	·	i
Cc1cc(N2CCCC2)ccc1C=C(C#N)C#N	-38	·	1.8	2	·	i
C=CCn1c(O)c(C(CC)=NCC2CCCO2)c(=O)[nH]c1=O (stereo not given)	·	·	0.41	·	·	·
C/C(=N\N1CCCCCC1)c1c(O)n(-c2ccc(C)cc2)c(=O)[nH]c1=O	14	104	-0.42	18	93	i
Cc1cc(C)n2c(Br)c(CN3CC4CC(C3)c3cccc(=O)n3C4)nc2n1 (stereo not given)	-41	101	-0.18	-7	93	i
CC(Cc1ccccc1Sc1ccccc1)N(C)C (stereo not given)	-46	80	-1	100*	79	i
O=C1NC(=O)N(CCc2ccc(F)cc2)C(=O)/C1=C\C=C\c1ccccc1	-20	·	0.82	100*	·	i
O=C1/C(=C/c2cc3c(cc2Cl)OCO3)N2CCC1CC2	-25	86	-0.09	92*	74	i
COc1cccc(C2CC3C(=O)C=CC2N3Cc2ccccc2)c1 (stereo not given)	3	25	-0.72	99*	31	i
O=C1NC(=O)C(=Cc2cc(Cl)ccc2OCc2ccc(C(=O)O)cc2)C(=O)N1	·	·	0.85	94*	·	i
CN1CCN(Cc2nc3ccccc3c(=O)[nH]2)CC1	11	94	0.62	-1	97	i
Clc1ccc(COC(Cn2ccnc2)c2ccc(Cl)cc2Cl)cc1 (stereo not given)	-45	46	·	98*	47	i
COc1ccccc1CCNCc1ccc(OC)c(OC)c1OC	13	·	-0.77	13	·	i
CCOC(=O)C(=CNc1ccc(C(O)(C(=O)OCC)C(F)(F)F)cc1C)C(=O)OCC (stereo not given)	-33	57	0.45	55*	70	i
O=C(c1cc(C(=O)NCc2ccc(Cl)cc2)c(=O)n(Cc2ccc(Cl)cc2)c1)c1cc(F)ccc1O	19	35	-0.85	16	50	i
COc1ccc2c(c1OC)C(=O)OC2c1c(O)n(Cc2ccc(F)cc2)c(=O)[nH]c1=O (stereo not given)	-65	96	0.34	-8	92	i
CCOC(=O)c1c(NS(=O)(=O)c2ccccc2)n(CCCOC)c2nc3ccccc3nc12	36	101	·	96*	94	i
O=C(Cc1ccccc1)N1CCN(CC2CC=CCC2)CC1 (stereo not given)	6	89	0.65	81*	92	i
CC1(C)NCCN2C(=O)CSC21 (stereo not given)	19	98	1.7	-2	84	i
SMILES	INS promoter inh	PTEN del growth	Insulin prom up	Lmaj promast	HCT116 bCat-KO	Autophagy HCS
NP(=O)(Oc1ccc(Cl)cc1)Oc1ccc(Cl)cc1	·	·	-0.05	9	·	i
COc1cc(/C=C2\C(=O)NC(=O)N(c3ccccc3)C2=O)c([N+](=O)[O-])cc1OC	47	·	0.91	-2	·	i
COc1ccc(C2SCC(=O)Nc3c2c(C)nn3-c2ccccc2)cc1OC (stereo not given)	-31	92	-0.42	62*	87	i
COCCOC(=O)c1c(N)n(Cc2ccco2)c2nc3ccccc3nc12	16	·	·	21	·	i
CCCCn1c(O)c(C(C)=NCCc2c[nH]c3ccccc23)c(=O)[nH]c1=O	·	·	-0.47	·	·	·
c1ccc(Cn2ccnc2)cc1	43	93	·	-8	93	i
Cc1ccc(-n2cc(CNC(C)Cc3cnccn3)c(-c3cccc(C)c3)n2)cc1 (stereo not given)	·	·	0.36	65*	·	i
CC(C)C(=O)Nc1nnc(CCN(CCc2nnc(NC(=O)C(C)C)s2)[N+](=O)[O-])s1	·	·	-0.37	·	·	·
CCOC(=O)c1c(-n2c(C)cc(/C=C3\C(=O)NC(=O)N(C)C3=O)c2C)sc2c1CCCC2	·	73	0.27	93*	77	i
CCOC(=O)c1c(N)n(CCCOC(=O)c2ccco2)c2nc3ccccc3nc12	·	88	-1.1	82*	91	i
CCCCNC(=O)c1c(N)n(CCCOC)c2nc3ccccc3nc12	-34	42	-0.25	19	45	i
CN1CCN(c2ccc(F)cc2N)CC1	-91	·	-0.2	-8	·	i
CC(C)NCC(O)c1ccc(C2CCCC2)cc1 (stereo not given)	-37	91	-0.09	92*	74	i
O=C(Cc1ccccc1)N1CCN(CC2CC3C=CC2C3)CC1 (stereo not given)	36	97	·	67*	88	i
Cc1ccc(-c2nc(N(C)C3CCN(C)CC3)c3ccccc3n2)cc1	-16	1.4*	-0.24	99*	1.4*	i
CC(=O)Nc1ccccc1C(=O)OCc1cccc(F)c1	·	·	0.77	-4	·	i
Cc1ncc(CN2CCCC(C(=O)c3sccc3C)C2)s1 (stereo not given)	·	·	0.16	52*	·	i
COC(=O)C(O)(c1ccc(NC(=O)c2cccs2)c(C)c1)C(F)(F)F (stereo not given)	·	·	-1.1	·	·	·
Cc1cc([N+](=O)[O-])c(Cl)cc1NC(=O)C(C)C	11	95	0.23	58*	84	i
CC(C)CN(CC(C)C)c1ccc(C=C2C(=O)NC(=S)NC2=O)cc1[N+](=O)[O-]	17	89	0.44	81*	89	i
CN1CSC(=S)N(C)C1	68*	78	-0.19	25	79	i
OC1(c2ccccc2F)CC2CCC(C1)N2CCN1CCOCC1 (stereo not given)	·	105	-0.36	52*	100	i
CCCCn1c(O)c(C(C)=NC(Cc2c[nH]c3ccccc23)C(=O)OC)c(=O)[nH]c1=O (stereo not given)	25	100	0.51	99*	82	i
Cc1ccc(O)c(C(=O)c2cc(C(=O)NCCC(C)C)c(=O)n(CCC(C)C)c2)c1	5	·	-0.37	82*	·	i
CCOC(=O)c1c(N)n(Cc2ccc(OC)cc2)c2nc3ccccc3nc12	·	66	·	96*	74	i
CCc1ccc(-c2nn(Cc3ccccc3)cc2C=O)cc1	38	·	0.38	18	·	i
CN(C)c1ccc(/C=C2/C(=O)NC(=O)N(CCc3ccc(F)cc3)C2=O)cc1	-19	100	·	0	95	i
COc1ccccc1NC1(C#N)CCCCC1	·	·	0.47	-4	·	i
